Inconclusive results are not listed. The source made the active and inactive calls. The call rests on the fitted dose curve; in most records, active means well fitted curve in the direction sought with a large enough effect; inconclusive means small, poorly fitted or top-dose-only effect, or another doubt; inactive means no such curve, though single readings can be large; an effect the other way counts as inactive or inconclusive.
Columns and labels:
[1] = Quantitative High-Throughput drug screen in 47 multiple myeloma cell lines against the NCATS MIPE library collection: INA6_PLB cell viability assay (AID 1918965; further: nearly all actives have a fitted effect of over 55% in size); settings: INA6 myeloma viability, CellTiter-Glo ATP luminescence, 48 h; series mostly up to 45.8 µM
Summary of the method: (§1)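 Steps: seed 500 cells per well; pin-transfer MIPE 4.0 library; incubate 48 h at 37C, 5% CO2, humidified; add CellTiter-Glo, 5 min room temperature; read luminescence.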

[2] = Quantitative High-Throughput drug screen in 47 multiple myeloma cell lines against the NCATS MIPE library collection: JJN3_DSMZ cell viability assay (AID 1918966; further: nearly all actives have a fitted effect of over 50% in size); settings: JJN3 myeloma cells viability, CellTiter-Glo ATP, 48 h; series mostly up to 45.8 µM
Summary of the method: (§2)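 We plated 500 myeloma cells per well, pinned in MIPE 4.0 compounds, and incubated for 48 hours at 37C. ATP was then quantified with CellTiter-Glo, with DMSO and media-only wells defining 100% and 0%.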

[3] = Quantitative High-Throughput drug screen in 47 multiple myeloma cell lines against the NCATS MIPE library collection: Karpas25_ECACC cell viability assay (AID 1918968; further: nearly all actives have a fitted effect of over 35% in size); settings: Karpas25 myeloma viability, CellTiter-Glo ATP, 48 h; series mostly up to 45.8 µM
Summary of the method: as §2

[4] = Quantitative High-Throughput drug screen in 47 multiple myeloma cell lines against the NCATS MIPE library collection: KMS12BM_JCRB cell viability assay (AID 1918971); settings: KMS12BM myeloma viability, CellTiter-Glo ATP, 48 h; series mostly up to 45.8 µM; further: nearly all actives have a fitted effect of over 35% in size
Summary of the method: (§3)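 Approved and investigational drugs from MIPE 4.0 were added by pin tool to 500 cells per well. After 48 hours at 37C, ATP-based CellTiter-Glo luminescence indicated remaining viability.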

[5] = Quantitative High-Throughput drug screen in 47 multiple myeloma cell lines against the NCATS MIPE library collection: OCIMY1_PLB cell viability assay (AID 1918979); settings: OCI-MY1 myeloma viability, CellTiter-Glo ATP, 48 h; series mostly up to 45.8 µM; further: nearly all actives have a fitted effect of over 35% in size
Summary of the method: (§4)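 Inhibition of viability over 48 h was scored by ATP content (CellTiter-Glo) in 500-cell wells. Zero and full viability were defined by media-only and DMSO-only wells.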

[6] = Quantitative High-Throughput drug screen in 47 multiple myeloma cell lines against the NCATS MIPE library collection: MM1R_ATCC cell viability assay (AID 1918981); settings: MM1R multiple myeloma cells, CellTiter-Glo viability, 48 h; series mostly up to 45.8 µM; further: nearly all actives have a fitted effect of over 35% in size
Summary of the method: as §4

[7] = Quantitative High-Throughput drug screen in 47 multiple myeloma cell lines against the NCATS MIPE library collection: KMS28PE_JCRB cell viability assay (AID 1918983); settings: KMS28PE multiple myeloma viability, CellTiter-Glo ATP, 48 h; series mostly up to 45.8 µM; further: nearly all actives have a fitted effect of over 35% in size
Summary of the method: as §4

[8] = Quantitative High-Throughput drug screen in 47 multiple myeloma cell lines against the NCATS MIPE library collection: H1112_PLB cell viability assay (AID 1918967; further: nearly all actives have a fitted effect of over 30% in size); settings: H1112 myeloma cells viability, ATP luminescence, 48 h; series mostly up to 45.8 µM
Summary of the method: as §2

[9] = Quantitative High-Throughput drug screen in 47 multiple myeloma cell lines against the NCATS MIPE library collection: KMS27_JCRB cell viability assay (AID 1918970); settings: KMS27 myeloma cells, CellTiter-Glo ATP viability, 48 h; viability (% of DMSO): at 45.8 µM (top of the series); further: nearly all actives have a fitted effect of over 30% in size
Summary of the method: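 Each line is seeded at 500 cells per well and treated with library compounds for 48 hours under 37 °C, 5% CO2. CellTiter-Glo is then added for 5 min at room temperature before median relative luminescence is recorded.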

[10] = Quantitative High-Throughput drug screen in 47 multiple myeloma cell lines against the NCATS MIPE library collection: KMS12PE_JCRB cell viability assay (AID 1918972); settings: KMS12PE myeloma viability, CellTiter-Glo ATP, 48 h; series mostly up to 45.8 µM; further: nearly all actives have a fitted effect of over 30% in size
Summary of the method: as §1

[11] = Quantitative High-Throughput drug screen in 47 multiple myeloma cell lines against the NCATS MIPE library collection: MM1S_ATCC cell viability assay (AID 1918980); settings: MM1S myeloma viability, CellTiter-Glo ATP luminescence, 48 h; series mostly up to 45.8 µM; further: nearly all actives have a fitted effect of over 45% in size
Summary of the method: as §4

[12] = Quantitative High-Throughput drug screen in 47 multiple myeloma cell lines against the NCATS MIPE library collection: L363_DSMZ cell viability assay (AID 1918984); settings: L363 myeloma viability, CellTiter-Glo ATP luminescence, 48 h; viability (% of control): at 45.8 µM (top of the series); further: nearly all actives have a fitted effect of over 40% in size
Summary of the method: as §4

[13] = Quantitative High-Throughput drug screen in 47 multiple myeloma cell lines against the NCATS MIPE library collection: KMS20_JCRB cell viability assay (AID 1918973); settings: CellTiter-Glo ATP, 48 h; series mostly up to 45.8 µM; further: nearly all actives have a fitted effect of over 45% in size
Summary of the method: as §2

[14] = Quantitative High-Throughput drug screen in 47 multiple myeloma cell lines against the NCATS MIPE library collection: KMS26_JCRB cell viability assay (AID 1918975); settings: KMS26 myeloma cells viability, CellTiter-Glo ATP, 48 h; series mostly up to 45.8 µM; further: nearly all actives have a fitted effect of over 45% in size
Summary of the method: as §3

[15] = Quantitative High-Throughput drug screen in 47 multiple myeloma cell lines against the NCATS MIPE library collection: MMM1_PLB cell viability assay (AID 1918976); settings: MMM1 myeloma cells viability, CellTiter-Glo, 48 h; series mostly up to 45.8 µM; further: nearly all actives have a fitted effect of over 35% in size
Summary of the method: as §4

[16] = Quantitative High-Throughput drug screen in 47 multiple myeloma cell lines against the NCATS MIPE library collection: NCIH929_DSMZ cell viability assay (AID 1918978); settings: NCI-H929 myeloma viability, CellTiter-Glo ATP, 48 h; series mostly up to 45.8 µM; further: nearly all actives have a fitted effect of over 35% in size
Summary of the method: as §4

[17] = Quantitative High-Throughput drug screen in 47 multiple myeloma cell lines against the NCATS MIPE library collection: LP1_DSMZ cell viability assay (AID 1918982); settings: LP1 myeloma viability, CellTiter-Glo ATP luminescence, 48 h; series mostly up to 45.8 µM; further: nearly all actives have a fitted effect of over 35% in size
Summary of the method: as §4

[18] = Quantitative High-Throughput drug screen in 47 multiple myeloma cell lines against the NCATS MIPE library collection: KMS34_JCRB cell viability assay (AID 1918985); settings: KMS34 myeloma viability, CellTiter-Glo ATP luminescence, 48 h; series mostly up to 45.8 µM; further: nearly all actives have a fitted effect of over 40% in size
Summary of the method: as §4

[19] = Quantitative High-Throughput drug screen in 47 multiple myeloma cell lines against the NCATS MIPE library collection: MOLP8_DSMZ cell viability assay (AID 1918977); settings: MOLP8 myeloma viability, CellTiter-Glo ATP luminescence, 48 h; series mostly up to 45.8 µM; further: nearly all actives have a fitted effect of over 45% in size
Summary of the method: as §4

[20] = Quantitative High-Throughput drug screen in 47 multiple myeloma cell lines against the NCATS MIPE library collection: KMS21BM_JCRB cell viability assay (AID 1918974); settings: ATP luminescence, 48 h; viability: at 45.8 µM (top of the series)
Summary of the method: as §2
Potency means the concentration at half of the fitted maximal effect.

C[C@H]1O[C@@H](n2cc(F)c(=O)[nH]c2=O)[C@H](O)[C@H]1O
inactive: Potency [2] | Potency [5] | Potency [7]
active: Potency [1] 13.2 µM | Potency [3] 18.7 µM | Potency [4] 16.6 µM | Potency [6] 14.8 µM

C[C@@H]1CCO[C@H]2Cn3cc(C(=O)NCc4ccc(F)cc4F)c(=O)c(O)c3C(=O)N12
inactive: Potency [8] | Potency [9] | Potency [10] | Potency [5]
active: Potency [1] 20.9 µM | Potency [3] 18.7 µM | Potency [4] 20.9 µM | Potency [11] 20.9 µM | Potency [6] 23.5 µM | Potency [7] 23.5 µM | viability (% of control) [12] 92.8%

O=C(Nc1ccc(OC(F)(F)F)cc1)c1sccc1NCc1ccnc2ccccc12
active: Potency [1] 18.7 µM | Potency [2] 9.35 µM | Potency [3] 13.2 µM | Potency [4] 14.8 µM | Potency [10] 18.7 µM | Potency [13] 3.72 µM | Potency [14] 18.7 µM | Potency [15] 16.6 µM | Potency [16] 20.9 µM | Potency [11] 20.9 µM | Potency [6] 20.9 µM | Potency [17] 20.9 µM | Potency [7] 20.9 µM | Potency [18] 10.5 µM

C[C@H]1COC2=C1C(=O)C(=O)c1c2ccc2c1CCCC2(C)C
inactive: Potency [5] | Potency [12]
active: Potency [1] 14.8 µM | Potency [2] 18.7 µM | Potency [3] 4.69 µM | Potency [4] 18.7 µM | Potency [14] 29.6 µM | Potency [15] 13.2 µM | Potency [19] 20.9 µM | Potency [11] 26.4 µM | Potency [17] 18.7 µM

COc1cc([C@H]2Oc3cc([C@H]4Oc5cc(O)cc(O)c5C(=O)[C@H]4O)ccc3O[C@H]2CO)ccc1O
inactive: Potency [9] | Potency [10] | Potency [12]
active: Potency [1] 13.2 µM | Potency [2] 9.35 µM | Potency [4] 10.5 µM | Potency [14] 16.6 µM | Potency [15] 7.43 µM | Potency [16] 23.5 µM | Potency [5] 20.9 µM | Potency [11] 9.35 µM | Potency [6] 23.5 µM | Potency [7] 20.9 µM | Potency [18] 20.9 µM

CCCCCCOC(=O)N=C(N)c1ccc(NCc2nc3cc(C(=O)N(CCC(=O)OCC)c4ccccn4)ccc3n2C)cc1
active: Potency [1] 16.6 µM | Potency [2] 18.7 µM | Potency [9] 11.8 µM | Potency [4] 16.6 µM | Potency [10] 18.7 µM | Potency [19] 20.9 µM | Potency [17] 14.8 µM | Potency [12] 13.2 µM

NC(=O)c1nnn(Cc2cc(Cl)c(C(=O)c3ccc(Cl)cc3)c(Cl)c2)c1N
inactive: Potency [5] | Potency [12]
active: Potency [1] 14.8 µM | Potency [2] 20.9 µM | Potency [10] 6.62 µM | Potency [15] 20.9 µM | Potency [11] 18.7 µM | Potency [6] 18.7 µM

O=C(CCCN1CCN(c2ccc(F)cc2)CC1)NC1c2ccccc2CSc2ccccc21 (centres undefined)
active: Potency [1] 4.69 µM | Potency [8] 7.43 µM | Potency [3] 3.32 µM | Potency [9] 5.9 µM | Potency [4] 11.8 µM | Potency [11] 10.5 µM | Potency [6] 18.7 µM | Potency [17] 2.96 µM | Potency [7] 11.8 µM | Potency [12] 4.69 µM

CCNC(=O)CCCC=CC[C@@H]1[C@H](C=CC(O)CCc2ccccc2)[C@@H](O)C[C@@H]1O (some centres undefined)
active: Potency [4] 7.43 µM | Potency [11] 5.9 µM | Potency [6] 26.4 µM
inactive: Potency [1] | Potency [8] | Potency [3] | Potency [9] | Potency [10] | Potency [16] | Potency [5] | Potency [17] | Potency [7] | Potency [12]

C[C@H]1[C@H](O)O[C@@H]2O[C@@]3(C)CC[C@@H]4[C@H](C)CC[C@@H]1[C@@]24OO3
active: Potency [1] 1.66 µM | Potency [8] 16.6 µM | Potency [3] 1.66 µM | Potency [9] 13.2 µM | Potency [4] 1.66 µM | Potency [13] 14.8 µM | Potency [14] 10.5 µM | Potency [11] 11.8 µM | Potency [12] 2.35 µM

CC[C@@H]([C@H](C)O)n1ncn(-c2ccc(N3CCN(c4ccc(OCC5CO[C@@](Cn6cncn6)(c6ccc(F)cc6F)C5)cc4)CC3)cc2)c1=O (some centres undefined)
inactive: Potency [13]
active: Potency [1] 10.5 µM | Potency [2] 4.18 µM | Potency [3] 6.62 µM | Potency [4] 16.6 µM | Potency [15] 16.6 µM

CCOC(=O)[C@@H](N)CCC(=O)N[C@@H](CSCc1ccccc1)C(=O)N[C@@H](C(=O)OCC)c1ccccc1
inactive: Potency [7]
active: Potency [1] 18.7 µM | Potency [2] 26.4 µM | Potency [3] 23.5 µM | Potency [9] 23.5 µM

CC1=C(CC(=O)O)c2cc(F)ccc2C1=Cc1ccc(S(C)=O)cc1 (centres undefined)
active: Potency [1] 18.7 µM | Potency [2] 10.5 µM | Potency [20] 20.9 µM | Potency [14] 2.09 µM | Potency [16] 1.05 µM | Potency [11] 1.32 µM | Potency [6] 3.32 µM | Potency [7] 20.9 µM | Potency [12] 13.2 µM
inactive: Potency [5] | Potency [17]

Cc1cc(C(C)Nc2ccccc2)c2nc(N3CCOCC3)cc(=O)n2c1 (centres undefined)
active: Potency [1] 18.7 µM | Potency [3] 4.18 µM | Potency [10] 16.6 µM | Potency [13] 10.5 µM
inactive: Potency [2] | Potency [15] | Potency [19] | Potency [5]

O=C(c1ccc(C=Cc2n[nH]c3ccccc23)cc1)N1CCNCC1
active: Potency [1] 3.32 µM | Potency [2] 18.7 µM | Potency [3] 3.72 µM | Potency [10] 2.35 µM | Potency [13] 1.87 µM | Potency [20] 0.59 µM | Potency [14] 16.6 µM | Potency [19] 16.6 µM | Potency [16] 2.35 µM | Potency [11] 16.6 µM | Potency [6] 13.2 µM | Potency [7] 6.62 µM | Potency [12] 3.72 µM | Potency [18] 10.5 µM
